Source: PubChem BioAssay
Compounds with a hit are over-represented: about 19% of the library has one in this group of screens.
IL1B secr inh: qHTS for Inhibitors of Inflammasome Signaling: IL-1-beta AlphaLISA Primary Screen | activity change, % at 57.5 µM | 4.7% of 360,000 active | AID 743279, 2014 | THP-1 LPS/ATP IL-1B secretion, AlphaLISA, 16 h; stronger effect = lower value; in the data active = activity change below about -50%; inconclusive = mostly about -30% to -49%
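THP-1 cells pretreated 1 hr with compounds (up to 57.5 uM final), then stimulated with LPS (250 ng/mL final) plus ATP (1.25 mM final); secreted IL-1B measured by AlphaLISA after 16 hr, decreased signal indicating inhibition.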
TDP1 cell CPT: qHTS for Inhibitors of human tyrosyl-DNA phosphodiesterase 1 (TDP1): qHTS in cells in presence of CPT. chicken DT40 Tdp1-/-;hTDP1 cells + 20 nM CPT, ATP luminescence, 48 h. Potency, µM (top dose mostly 46.2 µM), most hits filed as inhibitors. 12% of 420,000 active; note: nearly all actives have a fitted effect of over 55% in size
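Chicken DT40 Tdp1-/- cells stably complemented with human TDP1 were seeded at 400 cells/well in medium containing 20 nM camptothecin, exposed to pin-transferred compounds, and grown at 37 °C for at least 48 hr. Viability was read as ATP luminescence.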
TDP1 inh: qHTS Assay for Inhibitors of Tyrosyl-DNA Phosphodiesterase (TDP1); Tyrosyl-DNA phosphodiesterase 1 (Homo sapiens), Q9NUW8; Potency, µM (highest dose often 130 µM), most hits filed as inhibitors; recombinant TDP1, AlphaScreen DNA substrate cleavage; AID 485290, 2010; 0.28% of 350,000 active; note: nearly all actives have a fitted effect of over 40% in size
Target sequence (Q9NUW8 whole entry, looked up): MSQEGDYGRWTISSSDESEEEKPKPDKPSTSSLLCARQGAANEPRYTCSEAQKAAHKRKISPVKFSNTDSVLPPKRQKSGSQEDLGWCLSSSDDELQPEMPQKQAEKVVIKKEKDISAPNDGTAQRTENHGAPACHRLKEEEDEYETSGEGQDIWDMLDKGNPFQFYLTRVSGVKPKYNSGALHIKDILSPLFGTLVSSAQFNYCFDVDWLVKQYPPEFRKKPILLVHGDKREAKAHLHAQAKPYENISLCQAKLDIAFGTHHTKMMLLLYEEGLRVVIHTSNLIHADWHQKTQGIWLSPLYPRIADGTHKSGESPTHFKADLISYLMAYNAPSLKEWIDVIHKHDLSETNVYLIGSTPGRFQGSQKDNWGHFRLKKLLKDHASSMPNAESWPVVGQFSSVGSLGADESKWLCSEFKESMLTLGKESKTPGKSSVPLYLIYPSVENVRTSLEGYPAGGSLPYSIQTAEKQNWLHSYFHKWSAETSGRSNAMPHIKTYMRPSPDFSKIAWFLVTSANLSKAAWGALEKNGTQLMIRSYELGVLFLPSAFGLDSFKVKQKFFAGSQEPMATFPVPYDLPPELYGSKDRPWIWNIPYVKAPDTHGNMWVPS
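Recombinant E. coli-expressed Tdp1 (1 nM) preincubated with compound 15 min at RT, then 5'-biotin/3'-phosphotyrosine-FITC DNA substrate (15 nM) added for 5 min. AlphaScreen beads (10 ug/ml) added, 10 min RT; tyrosine-FITC cleavage read as signal loss.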
TGFb SMAD3 inh: qHTS for Inhibitors of TGF-b; 1.2% of 410,000 active; Potency, µM (highest dose often 46.1 µM), most hits filed as inhibitors; HepG2 CAGA-GFP TGF-b/SMAD3 reporter, GFP fluorescence, 18 h; TGF-beta stimulated, 500 pg/mL final; note: nearly all actives have a fitted effect of over 65% in size
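Smad-responsive CAGA-GFP expression was quantified in HEPG2 cells exposed to compounds and 500 pg/mL final TGF-beta for 18 h at 37 degrees C; unstimulated wells defined full inhibition.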
HepG2 tox: qHTS for Inhibitors of TGF-b: Cytotox Counterscreen | HepG2 CAGA-GFP viability, ATP luminescence, 18 h | Potency, µM (titrated, usually from 46.1 µM), actives largely listed as cytotoxic | 0.76% of 410,000 active
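CellTiter-Glo luminescence gave cytotoxicity after 18 hours at 37 degrees C. The cells were HepG2 CAGA-GFP in 1% FBS DMEM, stimulated with 500 pg/mL TGF-beta after compound addition. %Activity was normalised to no-cell wells (complete cell-killing) and DMSO (no toxicity), and curves were fitted and classified.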
DT40 TDP1 no CPT: qHTS for Inhibitors of human tyrosyl-DNA phosphodiesterase 1 (TDP1): qHTS in cells in absence of CPT; DT40 Tdp1-/- hTDP1 cells, no CPT, ATP luminescence, 48 h; Potency, µM (doses to about 46.2 µM), usual class: inhibitors; 15% of 420,000 active; AID 686978, 2013; note: nearly all actives have a fitted effect of over 55% in size
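No-CPT arm: Tdp1-/-;hTDP1 DT40 cells (400/well) plus compounds, incubated ≥48 hr at 37 °C. Readout CellTiter-Glo luminescence.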
Numbers stand for hits; . = inactive; ? = inconclusive; / = not tested or not shown; ! = a repeat was not active; [ ] = dose if it differs, or a comment. Unless noted, calls come from the whole dose curve; as a rule, active = well fitted curve in the direction sought with a large enough effect; inconclusive = small, poorly fitted or top-dose-only effect, or another doubt; inactive = no such curve, though single readings can be large; an effect the other way counts as inactive or inconclusive.

SMILES | IL1B secr inh | TDP1 cell CPT | TDP1 inh | TGFb SMAD3 inh | HepG2 tox | DT40 TDP1 no CPT
C#CCCC/C(=C\C(=O)N(C)[C@H](C(=O)N(C)[C@H](C(=O)N(C)[C@H](C(=O)N(C)[C@H](C(N)=O)C(C)C)C(C)C)C(C)C)C(C)C)OC | . | 20.6µM | . | ? | . | 18.4µM
Cc1ccc(-c2nc(N)sc2-c2ccccc2)cc1C | ? | ? | . | ? | . | ?
O=C(N/N=C/c1ccccn1)C1CC1 | . | . | . | . | . | .
CCCCCC1=C2CNC(CCC)(C(=O)OC)C=C2C(C)C1=O (centres undefined) | / | / | . | / | / | /
Cc1ccc(OCCCn2c(-c3ccc(Cl)cc3)nc3ccccc3c2=O)cc1C | / | . | / | . | . | .
COc1ccc(NC(=O)COc2coc(CN3CCN(c4ccccc4)CC3)cc2=O)cc1 | . | 21µM | . | . | . | ?
Cc1ccc(-c2nc3c4ccccc4ccn3c2CC2CCCCC2)cc1 | . | ? | / | / | / | .
CC(=O)Nc1ccc(OCCCN2CCC(C(O)(c3ccccc3)c3ccccc3)CC2)cc1 | . | ? | / | / | / | ?
CCC1CN(Cc2cccc3nccnc23)Cc2cc(OC)ccc2O1 (centres undefined) | / | .[9.04 µM] | / | / | / | ?
C=CCn1c(SCC(=O)Nc2c(C)n(C)n(-c3ccccc3)c2=O)nc2sc(C)c(-c3ccccc3)c2c1=O | . | 29.1µM | . | . | . | ?
Cc1ccc2c(CN3CCN(S(=O)(=O)c4ccc(Cl)cc4)CC3)cc(=O)oc2c1C | . | ? | . | . | . | 16µM
O=C(O)CN1C(=O)C(=O)N(Cc2ccccc2F)C1=O | . | . | / | . | . | .
CCc1sc(C(=O)Nc2ccc(OC)c(S(=O)(=O)N3CCOCC3)c2)cc1C | . | ? | . | . | . | ?
Cn1c(=O)c(CCc2ccccc2)nc2cnc(N3CCOCC3)nc21 | / | . | / | / | / | .
CCOC(=O)CNS(=O)(=O)c1cc(-c2nnc(Nc3cccc(O)c3)c3ccccc23)ccc1C | / | ? | .[12.3 µM] | . | 11µM | ?
COc1cccc(NC(=O)CN(C)CC(=O)c2c(C)[nH]c3ccccc23)c1 | . | ? | . | . | . | ?
O=C(NCCCN1CCOCC1)c1ccc2c(c1)N(Cc1ccc(F)cc1)CCS2 | . | 16µM | . | . | . | ?
Cc1nn(-c2ccccc2)c2nc(C(F)F)cc(C(F)F)c12 | . | . | 56.2µM | . | . | .
NC(CSC(c1ccccc1)(c1ccccc1)c1cccc2ccccc12)C(=O)O (centres undefined) | -50 | ? | / | . | . | ?
Cc1ccc(NC(=S)N(Cc2cccs2)Cc2cc3cc(C)cc(C)c3[nH]c2=O)cc1 | . | ? | . | . | . | ?
CCc1ccc2[nH]c(=O)c(CN(CCCN3CCOCC3)C(=O)Nc3ccc(F)cc3)cc2c1 | ? | ? | . | . | . | 13µM
COc1cccc(S(=O)(=O)N(C)C[C@@H]2OCc3cn(nn3)CCCC(=O)N([C@H](C)CO)C[C@H]2C)c1 | . | . | / | . | . | ?
COc1ccccc1-c1nn2c(=O)cc(CN3CCN(S(=O)(=O)c4ccc(C)cc4)CC3)nc2s1 | / | . | . | . | . | .
O=C(c1ccc(Br)cc1)N(c1ccccn1)C1CCCCC1 | . | ? | / | . | . | 14.6µM
COCCC(=O)N1CCC(Oc2ccc(C(=O)NCCC3=CCCCC3)cc2)CC1 | . | 16µM | . | . | . | ?
SMILES | IL1B secr inh | TDP1 cell CPT | TDP1 inh | TGFb SMAD3 inh | HepG2 tox | DT40 TDP1 no CPT
Cc1cc(C)cc(NC(=O)CSc2ccc(-c3ccccn3)nn2)c1 | . | 16µM | . | ? | . | ?
OC(CNC1CCCC1)COc1ccc(Cl)cc1 (centres undefined) | ? | ? | . | . | . | ?
COc1ccc(/C=N/OCC(=O)OCC(=O)N(C)c2ccccc2)cc1 | . | . | . | ? | . | .
CC1CCN(c2ccc(NC(=O)C3CCCN3S(=O)(=O)c3ccc(F)cc3)cc2)CC1 (centres undefined) | ? | 18µM | . | . | . | 4.1µM
CCC(CC)C(=O)N(C)c1c(C)nc2c(OCC3CCCCC3)cccn12 | . | ? | / | ? | . | 13µM
Cc1ccc(OCC(=O)Nc2ccc3nn(-c4ccc(Cl)cc4)nc3c2)cc1 | / | . | .[12.3 µM] | ? | . | .
COc1cc(C(=O)N/N=C/c2ccsc2C)cc(OC)c1OC | . | 1.2µM | . | . | . | 0.65µM
CCOC(=O)C1=C(C)c2ccccc2N(C(=O)OC)C1(C)C(=O)OCC (centres undefined) | . | 10µM | . | 13µM | . | 10µM
Cc1ccc2nc(-c3ccccc3)cn2c1 | . | ? | . | . | . | 18.4µM
CCCCCCCCNc1nc(Cl)nc(NCc2ccco2)n1 | . | . | . | . | . | .
Cc1ccc(Nc2c([N+](=O)[O-])cc(C(=O)N3CC(=O)Nc4ccccc43)cc2[N+](=O)[O-])c(C)c1 | . | 15µM | . | ? | . | ?
COC(=O)CC/C(O)=C1\C(=O)CC(C)(C)CC1=Nc1ccccc1OC | . | 23.1µM | . | . | . | ?
COc1ccc(-c2cn3nc(N4CCC(C(=O)Nc5ccccc5OC)CC4)sc3n2)cc1 | / | ? | . | . | . | ?
Nc1c(C(=O)NCC2CCCO2)c2nc3ccccc3nc2n1-c1ccccc1 (centres undefined) | . | 16.4µM | . | ? | . | 16.4µM
CCN1C(=O)N(c2cccc3ccccc23)C(C)=CC1(C)C | . | ? | . | ? | . | 23µM
O=C(Nc1ccc(F)c(Cl)c1)N1CCN(C(=O)c2nsc3ccccc23)CC1 | / | ? | . | / | . | ?
COc1ccc(NC(=O)c2cccc3c2C(=O)N(C2CCCCC2)C3)cc1 | . | 18µM | . | . | . | 18µM
CN(c1ccccc1)S(=O)(=O)c1ccc(Cl)c(C(=O)Nc2ccncc2)c1 | . | 18µM | . | . | . | 16µM
COCCCNC(=O)CCCN1C(=O)c2cccnc2Sc2ccccc21 | . | . | / | . | . | .
COc1cc(NC(=O)c2ccnc(N)c2)cc(C(=O)Nc2cccc(C(F)(F)F)c2)c1 | . | 23.1µM | . | . | . | 20.6µM
CCOC(=O)Cc1ccc(Nc2nc(NCc3ccccc3)nc3ccsc23)cc1 | . | 23µM | / | ? | . | 15µM
CCCCCCCCC[n+]1cccc2c3ccccc3ccc21 | . | 0.58µM | . | 1.8µM | 16µM | 0.46µM
CN(C)CCCN(C(=O)c1cc2ccccc2oc1=O)c1nc2c(F)cccc2s1 | . | . | . | . | . | .
